Results filed as inconclusive are left out. Calls of active or inactive are those of the source. Unless noted, calls follow the shape of the dose curve; as a rule, active = well fitted curve in the direction sought with a large enough effect in the repeat runs; inconclusive = weak or mixed curves; inactive = flat fitted curve, though single readings scatter.
What was measured:
[1] = qHTS assay to test for compound auto fluorescence at 535 nm (green) in HEK293 cells (AID 720680)
[2] = qHTS assay to test for compound auto fluorescence at 460 nm (blue) in HEK293 cell free culture (AID 720681)
Summary of the method: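 Blue fluorescence (Ex 405/Em 460 nm, triamterene-equivalent) was read immediately after pin transfer of compound or DMSO into medium (DMEM, 10% FBS) without cells.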

[3] = qHTS assay to test for compound auto fluorescence at 535 nm (green) in HEK293 cell free culture (AID 720682)
Summary of the method: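 DMEM + 10% FBS, cell-free; cpd or DMSO pinned in; Ex485/Em535 read; output as fluorescein-equivalent signal.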

[4] = qHTS assay to test for compound auto fluorescence at 590 nm (red) in HepG2 cell free culture (AID 720684)
Summary of the method: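 No cells present: MEM + 10% FBS only. Compound pinned in, red label read (540/590 nm). Activity = fluorescence equivalent to Rose Bengal sodium.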

[5] = qHTS assay to test for compound auto fluorescence at 460 nm (blue) in HepG2 cell free culture (AID 720685)
Summary of the method: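 Cell-free plates of MEM plus 10% FBS received 23 nL compound or DMSO vehicle; blue-channel (405/460 nm) intensity scored against triamterene as reference fluorophore.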

[6] = qHTS assay to test for compound auto fluorescence at 535 nm (green) in HepG2 cell free culture (AID 720686)
[7] = qHTS assay to test for compound auto fluorescence at 460 nm (blue) in HepG2 cells (AID 720687)
Summary of the method: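 Blue-channel autofluorescence (Ex/Em 405/460 nm, triamterene-equivalent) was measured after 1 hr compound exposure at 37 C, 5% CO2. Cells were HepG2, plated overnight at 37 C in MEM plus 10% FBS.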

[8] = target: Glucocorticoid receptor (Homo sapiens) (UniProt P04150); experiment: qHTS assay to identify small molecule agonists of the glucocorticoid receptor (GR) signaling pathway (AID 720691; active = well fitted activation curve with a large enough effect in the signal ratio in the repeat runs, not every such curve was filed as active; the % refers to the signal ratio)
Summary of the method: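 Compounds in DMSO, alongside positive controls, were added to GR-bla HeLa reporter cells and incubated 18 h at 37 C; GRE-driven beta-lactamase was detected by fluorescence after 2 h with FRET substrate at room temperature.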

[9] = target: Glucocorticoid receptor (Homo sapiens) (UniProt P04150); experiment: qHTS assay to identify small molecule antagonists of the glucocorticoid receptor (GR) signaling pathway (AID 720692; active = well fitted inhibition curve with a large enough effect in the signal ratio in the repeat runs, not every such curve was filed as active; the % refers to the signal ratio)
Summary of the method: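 In a 1536-well cell format, compounds were added 4 h after seeding GR-bla HeLa cells, together with dexamethasone at 5 nM final; reporter activity was measured by FRET-substrate fluorescence following 18 h at 37 C.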

[10] = qHTS assay to test for compound auto fluorescence at 590 nm (red) in HEK293 cell free culture (AID 720683)
Summary of the method: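 Red-channel autofluorescence of compounds in culture medium (DMEM, 10% FBS), no cells, measured at 540/590 nm. Rose Bengal sodium is the reference fluorophore for equivalence.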
% is scaled to controls: 0 for no effect and ±100 for the full control effect.

Sequence of Glucocorticoid receptor (Homo sapiens) (P04150 whole entry, looked up): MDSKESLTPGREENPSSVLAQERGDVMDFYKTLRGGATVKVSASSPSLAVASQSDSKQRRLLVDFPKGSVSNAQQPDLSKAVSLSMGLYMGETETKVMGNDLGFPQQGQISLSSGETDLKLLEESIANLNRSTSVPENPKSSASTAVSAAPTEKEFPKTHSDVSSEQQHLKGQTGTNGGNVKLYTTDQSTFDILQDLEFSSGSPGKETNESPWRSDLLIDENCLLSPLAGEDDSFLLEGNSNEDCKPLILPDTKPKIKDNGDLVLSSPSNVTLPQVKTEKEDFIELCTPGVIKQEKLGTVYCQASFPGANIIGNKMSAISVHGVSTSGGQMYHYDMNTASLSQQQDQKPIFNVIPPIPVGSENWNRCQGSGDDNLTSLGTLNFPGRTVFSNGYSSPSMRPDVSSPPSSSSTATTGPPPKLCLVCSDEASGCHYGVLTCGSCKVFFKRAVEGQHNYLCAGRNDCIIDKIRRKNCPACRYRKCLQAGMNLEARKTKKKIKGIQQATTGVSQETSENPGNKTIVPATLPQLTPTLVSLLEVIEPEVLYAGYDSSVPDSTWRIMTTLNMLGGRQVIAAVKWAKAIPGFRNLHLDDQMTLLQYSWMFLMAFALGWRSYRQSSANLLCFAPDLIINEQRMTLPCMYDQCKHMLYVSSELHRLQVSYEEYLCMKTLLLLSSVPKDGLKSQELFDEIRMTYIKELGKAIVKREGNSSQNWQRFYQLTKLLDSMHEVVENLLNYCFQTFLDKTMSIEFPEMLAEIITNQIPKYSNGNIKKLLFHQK

O=c1cc(O)c(Cl)c[nH]1
inactive: outcome [1] | outcome [2] | outcome [3] | outcome [4] | outcome [5] | outcome [6] | outcome [7]

Cc1cc(O)c2c(c1)C(=O)c1cccc(O)c1C2=O
inactive: outcome [1] | outcome [2] | outcome [3] | outcome [4] | outcome [5] | outcome [6] | outcome [7] | Potency [8]

O=C(O)Cc1cccc(-c2cc(CCCCCCc3ccc(O[C@H]4O[C@H](CO)[C@@H](O)[C@H](O)[C@@H]4O)c(-c4cccc(CC(=O)O)c4)c3)ccc2O[C@H]2O[C@H](CO)[C@@H](O)[C@H](O)[C@@H]2O)c1
inactive: outcome [1] | outcome [2] | outcome [3] | outcome [4] | outcome [5] | outcome [6]

Cc1cccc(NC(=S)N(C)C)c1
inactive: outcome [1] | outcome [2] | outcome [3] | outcome [4] | outcome [5] | outcome [6] | Potency [8] | outcome [9]

Cc1nc([N+](=O)[O-])cn1-c1ccc([N+](=O)[O-])cc1
inactive: outcome [1] | outcome [2] | outcome [3] | outcome [4] | outcome [5] | outcome [6] | outcome [7] | Potency [8] | outcome [9]

O=c1[nH]c(=O)c2ccccc2o1
inactive: outcome [1] | outcome [2] | outcome [3] | outcome [4] | outcome [6]

Cc1nc2ccccc2c(=O)o1
inactive: outcome [1] | outcome [2] | outcome [3] | outcome [4] | outcome [6]

CC(C)COC(=O)CCCCC(=O)OCC(C)C
inactive: outcome [1] | outcome [2] | outcome [3] | outcome [4] | outcome [5] | outcome [6]

Nc1ccc(S(=O)(=O)NC(=O)c2ccccc2)cc1
inactive: fluorescence, % of fluorescein [1] -0.0049% [at 18.6 µM] | fluorescence, % of fluorescent control [2] -0.0169% [at 18.6 µM] | activity change [3] 0.0575% [at 18.6 µM] | fluorescence, % of Rose Bengal [4] -0.0804% [at 18.6 µM] | fluorescence, % of fluorescent control [5] -0.0907% [at 18.6 µM] | fluorescence, % of fluorescein control [6] -0.0092% [at 18.6 µM] | fluorescence, % of fluorescent control [7] -0.0228% [at 18.6 µM] | Potency [8] | outcome [9]

O=S(=O)(O)SSS(=O)(=O)O
inactive: outcome [1] | outcome [2] | outcome [3] | outcome [4] | outcome [5] | outcome [6] | outcome [7]

NS(=O)(=O)c1ccc(Cl)c(S(N)(=O)=O)c1
inactive: outcome [1] | outcome [2] | outcome [3] | outcome [4] | outcome [5] | outcome [6] | outcome [7] | Potency [8] | outcome [9]

Cc1cccc(C(=O)O)c1[N+](=O)[O-]
inactive: outcome [1] | outcome [2] | outcome [10] | outcome [4] | outcome [5] | outcome [6] | outcome [7]

CCCO
inactive: outcome [1] | outcome [2] | outcome [3] | outcome [4] | outcome [6] | outcome [7] | Potency [8] | outcome [9]

CC1CCC(C(C)(C)S)C(=O)C1 (stereo not given)
inactive: outcome [1] | outcome [2] | outcome [3] | outcome [4] | outcome [6] | outcome [7]

CC(C)CCCC(C)CC=O (stereo not given)
inactive: outcome [1] | outcome [2] | outcome [3] | outcome [4] | outcome [5] | outcome [6] | outcome [7]

C=COCCOCCOC=C
inactive: outcome [1] | outcome [2] | outcome [3] | outcome [6] | outcome [7] | Potency [8] | outcome [9]

Cn1c(=O)c2c(ncn2CC2OCCO2)n(C)c1=O
inactive: outcome [1] | outcome [2] | outcome [3] | outcome [4] | outcome [5] | outcome [6] | outcome [7]

CCOC(=O)CCCCCCCCC(=O)OCC
inactive: outcome [1] | outcome [2] | outcome [3] | outcome [5] | outcome [6] | outcome [7]

F[Si-2](F)(F)(F)(F)F
inactive: outcome [1] | outcome [2] | outcome [3] | outcome [4] | outcome [5] | outcome [6] | outcome [7] | Potency [8] | outcome [9]

CC(C)SCc1ccco1
inactive: outcome [1] | outcome [2] | outcome [3] | outcome [4] | outcome [5] | outcome [6] | outcome [7]

CC(C)COC(=O)CC(C(=O)OCC(C)C)S(=O)(=O)O (stereo not given)
inactive: outcome [1] | outcome [2] | outcome [10] | outcome [5] | outcome [6] | outcome [7] | Potency [8] | outcome [9]

CCC(CO)CO
inactive: outcome [1] | outcome [2] | outcome [10] | outcome [4] | outcome [6] | outcome [7] | Potency [8] | outcome [9]

CC(C)COC(=O)/C=C/c1ccccc1
inactive: outcome [1] | outcome [2] | outcome [10] | outcome [4] | outcome [5] | outcome [6] | outcome [7]

C1=CCC(c2ccccc2)CC1 (stereo not given)
inactive: outcome [1] | outcome [2] | outcome [10] | outcome [4] | outcome [5] | outcome [6] | outcome [7] | Potency [8]

C=C[C@@H](C)CCC=C(C)C
inactive: outcome [1] | outcome [2] | outcome [4] | outcome [5] | outcome [6] | outcome [7] | Potency [8] | outcome [9]

N#CCCOCCOCCC#N
inactive: outcome [1] | outcome [2] | outcome [4] | outcome [5] | outcome [6] | outcome [7] | Potency [8] | outcome [9]

From PubChem BioAssay (Tox21)
